Results reported in ChEMBL document CHEMBL3988442, “University of Dundee, Small-Polar-MMV Screening Library” (2021).
For some of these results: Potency and affinity values are given separately.

What was measured:
Parameters in all cases: scale not given: direction of the effect not stated beside the values
[1] = molecular target: Protein translocase subunit SecA (Escherichia coli (strain K12)) (UniProt P10408); test: Assay to Identify E. coli SecA ATPase Inhibitors; format: functional; settings: 30 µM
[2] = molecular target: T1, Ubiquitin-activating enzyme e1, putative (Leishmania donovani (strain BPK282A1)) (UniProt E9BSI1); test: Leishmania donovani Ubiquitin Activating Enzyme (LdE1); format: functional; settings: 30 µM
T1 sequence (whole entry): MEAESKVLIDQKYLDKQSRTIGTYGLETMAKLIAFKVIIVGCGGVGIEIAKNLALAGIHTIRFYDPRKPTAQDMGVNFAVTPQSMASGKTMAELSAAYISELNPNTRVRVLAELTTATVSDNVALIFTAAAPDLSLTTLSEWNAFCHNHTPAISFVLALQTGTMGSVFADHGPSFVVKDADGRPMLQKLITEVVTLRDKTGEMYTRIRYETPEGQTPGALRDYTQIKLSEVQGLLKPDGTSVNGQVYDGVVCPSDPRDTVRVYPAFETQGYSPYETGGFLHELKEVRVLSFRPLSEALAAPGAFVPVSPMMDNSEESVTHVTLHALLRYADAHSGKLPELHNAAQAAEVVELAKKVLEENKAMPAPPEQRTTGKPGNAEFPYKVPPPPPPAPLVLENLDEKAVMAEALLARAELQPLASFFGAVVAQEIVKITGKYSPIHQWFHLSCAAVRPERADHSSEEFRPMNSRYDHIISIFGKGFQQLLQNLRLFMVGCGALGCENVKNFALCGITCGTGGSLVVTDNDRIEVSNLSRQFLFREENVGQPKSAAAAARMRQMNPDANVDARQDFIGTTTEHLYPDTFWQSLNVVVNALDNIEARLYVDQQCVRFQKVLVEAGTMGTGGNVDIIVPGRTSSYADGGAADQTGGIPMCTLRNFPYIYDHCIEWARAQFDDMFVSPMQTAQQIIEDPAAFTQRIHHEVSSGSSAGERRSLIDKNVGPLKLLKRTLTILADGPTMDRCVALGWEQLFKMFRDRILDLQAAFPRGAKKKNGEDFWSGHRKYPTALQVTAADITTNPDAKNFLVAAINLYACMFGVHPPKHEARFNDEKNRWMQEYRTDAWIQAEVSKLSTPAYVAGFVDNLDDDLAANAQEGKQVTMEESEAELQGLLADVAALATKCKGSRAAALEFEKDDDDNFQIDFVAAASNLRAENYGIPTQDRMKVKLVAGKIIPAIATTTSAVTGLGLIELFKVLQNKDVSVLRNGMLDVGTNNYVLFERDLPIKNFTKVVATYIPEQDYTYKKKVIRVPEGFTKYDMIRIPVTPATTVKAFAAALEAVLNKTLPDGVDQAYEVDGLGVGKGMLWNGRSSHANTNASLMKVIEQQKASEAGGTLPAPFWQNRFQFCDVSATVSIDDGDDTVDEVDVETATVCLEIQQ

[3] = molecular target: AMP-activated protein kinase, AMPK (Homo sapiens) (UniProt P54646+O43741+P54619+Q9UGJ0+Q9Y478+Q13131+Q9UGI9); test: AMP-dependent Kinase enzyme assay. An in vitro enzyme assay that detects ADP turnover that is directly proportional to AMPK activity. This uses naive AMPK that is activated during the assay with MK-8722; format: functional; settings: 30 µM
[4] = molecular target: Sialic acid-binding Ig-like lectin 9 (Homo sapiens) (UniProt Q9Y336); test: Hs-Siglec9 ALPHAscreen SOP 20170721; settings: 10 µM
[5] = test system: Trypanosoma cruzi; test: Trypanosoma cruzi phosphomannomutase and mannose-1-phosphate guanylyltransferase assay; format: functional; settings: 10 µM
[6] = molecular target: T2, Arginase-2, mitochondrial (Homo sapiens) (UniProt P78540); test: in vitro enzyme assay to detect the production of urea directly proportional to the activity of Arginase II; format: functional; settings: 33.3 µM; also: in the data most compounds retested in dose-response had high values
T2 sequence (whole entry): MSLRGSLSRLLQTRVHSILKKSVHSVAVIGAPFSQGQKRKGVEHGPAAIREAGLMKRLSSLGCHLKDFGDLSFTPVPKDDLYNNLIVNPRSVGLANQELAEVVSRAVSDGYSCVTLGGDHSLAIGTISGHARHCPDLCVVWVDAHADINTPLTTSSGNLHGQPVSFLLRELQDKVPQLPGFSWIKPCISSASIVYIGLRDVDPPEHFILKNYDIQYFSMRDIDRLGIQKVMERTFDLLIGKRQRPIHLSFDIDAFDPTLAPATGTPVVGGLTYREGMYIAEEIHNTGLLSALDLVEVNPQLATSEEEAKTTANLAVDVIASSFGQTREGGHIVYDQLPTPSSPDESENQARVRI

[7] = molecular target: T3, Proteasome subunit beta (Trypanosoma cruzi) (UniProt O96673); test: Trypanosoma cruzi proteasome chymotrypsin-like activity (TcProtChymo) assay.; also: in the data most compounds retested in dose-response had high values; format: functional; settings: 9.37 µM
T3 sequence (whole entry): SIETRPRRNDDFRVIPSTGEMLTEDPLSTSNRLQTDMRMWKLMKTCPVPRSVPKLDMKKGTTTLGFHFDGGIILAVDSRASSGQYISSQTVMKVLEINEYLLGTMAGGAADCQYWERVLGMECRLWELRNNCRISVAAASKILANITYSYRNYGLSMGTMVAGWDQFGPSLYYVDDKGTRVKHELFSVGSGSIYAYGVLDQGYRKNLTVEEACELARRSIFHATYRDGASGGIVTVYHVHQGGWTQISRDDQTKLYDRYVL

[8] = species: Homo sapiens; test: To identify inhibition of the IFN signalling (Jak-Stat) pathway via expression of an eGFP reporter gene under the control of an IFN-stimulated response element (ISRE) containing MxA promoter.; format: functional; settings: 30 µM
[9] = molecular target: T4, Tyrosyl-tRNA synthetase, putative (Trypanosoma cruzi (strain CL Brener)) (UniProt Q4DSP6); test: Trypanosoma cruzi tyrosyl tRNA synthetase (TcYRS) _High Tyrosine SOP; format: functional; settings: 30 µM; also: in the data most compounds retested in dose-response had high values
T4 sequence (whole entry): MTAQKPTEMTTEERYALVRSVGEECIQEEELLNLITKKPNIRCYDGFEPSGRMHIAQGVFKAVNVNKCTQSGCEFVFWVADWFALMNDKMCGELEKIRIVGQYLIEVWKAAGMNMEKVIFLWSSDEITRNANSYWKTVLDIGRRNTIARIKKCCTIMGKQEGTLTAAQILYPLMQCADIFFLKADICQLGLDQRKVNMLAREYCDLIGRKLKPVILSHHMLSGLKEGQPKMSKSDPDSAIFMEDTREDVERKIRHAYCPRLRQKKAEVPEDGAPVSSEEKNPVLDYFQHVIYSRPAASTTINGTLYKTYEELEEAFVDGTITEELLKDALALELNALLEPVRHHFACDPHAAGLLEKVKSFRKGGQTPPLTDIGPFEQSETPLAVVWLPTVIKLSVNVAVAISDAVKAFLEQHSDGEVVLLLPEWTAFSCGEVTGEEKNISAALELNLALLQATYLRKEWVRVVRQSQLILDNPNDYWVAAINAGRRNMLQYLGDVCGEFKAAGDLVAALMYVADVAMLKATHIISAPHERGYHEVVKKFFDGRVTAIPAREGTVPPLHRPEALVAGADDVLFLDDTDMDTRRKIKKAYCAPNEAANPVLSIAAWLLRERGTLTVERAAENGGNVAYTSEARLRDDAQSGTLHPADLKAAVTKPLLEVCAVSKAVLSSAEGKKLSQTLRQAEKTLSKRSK

[10] = molecular target: T4, Tyrosyl-tRNA synthetase, putative (Trypanosoma cruzi (strain CL Brener)); test: Trypanosoma cruzi tyrosyl tRNA synthetase (TcYRS) SOP; format: functional; settings: 30 µM
[11] = molecular target: Chromo domain-containing protein 1 (Saccharomyces cerevisiae (strain ATCC 204508 / S288c) (Baker's yeast)) (UniProt P32657); test: ScCHD-1 Enzyme Inhibition Assay; format: functional; settings: 30 µM; also: in the data most compounds retested in dose-response had high values
Chain of Chromo domain-containing protein 1 (Saccharomyces cerevisiae (strain ATCC 204508 / S288c) (Baker's yeast)) (P32657 whole entry, the tested form may be a part): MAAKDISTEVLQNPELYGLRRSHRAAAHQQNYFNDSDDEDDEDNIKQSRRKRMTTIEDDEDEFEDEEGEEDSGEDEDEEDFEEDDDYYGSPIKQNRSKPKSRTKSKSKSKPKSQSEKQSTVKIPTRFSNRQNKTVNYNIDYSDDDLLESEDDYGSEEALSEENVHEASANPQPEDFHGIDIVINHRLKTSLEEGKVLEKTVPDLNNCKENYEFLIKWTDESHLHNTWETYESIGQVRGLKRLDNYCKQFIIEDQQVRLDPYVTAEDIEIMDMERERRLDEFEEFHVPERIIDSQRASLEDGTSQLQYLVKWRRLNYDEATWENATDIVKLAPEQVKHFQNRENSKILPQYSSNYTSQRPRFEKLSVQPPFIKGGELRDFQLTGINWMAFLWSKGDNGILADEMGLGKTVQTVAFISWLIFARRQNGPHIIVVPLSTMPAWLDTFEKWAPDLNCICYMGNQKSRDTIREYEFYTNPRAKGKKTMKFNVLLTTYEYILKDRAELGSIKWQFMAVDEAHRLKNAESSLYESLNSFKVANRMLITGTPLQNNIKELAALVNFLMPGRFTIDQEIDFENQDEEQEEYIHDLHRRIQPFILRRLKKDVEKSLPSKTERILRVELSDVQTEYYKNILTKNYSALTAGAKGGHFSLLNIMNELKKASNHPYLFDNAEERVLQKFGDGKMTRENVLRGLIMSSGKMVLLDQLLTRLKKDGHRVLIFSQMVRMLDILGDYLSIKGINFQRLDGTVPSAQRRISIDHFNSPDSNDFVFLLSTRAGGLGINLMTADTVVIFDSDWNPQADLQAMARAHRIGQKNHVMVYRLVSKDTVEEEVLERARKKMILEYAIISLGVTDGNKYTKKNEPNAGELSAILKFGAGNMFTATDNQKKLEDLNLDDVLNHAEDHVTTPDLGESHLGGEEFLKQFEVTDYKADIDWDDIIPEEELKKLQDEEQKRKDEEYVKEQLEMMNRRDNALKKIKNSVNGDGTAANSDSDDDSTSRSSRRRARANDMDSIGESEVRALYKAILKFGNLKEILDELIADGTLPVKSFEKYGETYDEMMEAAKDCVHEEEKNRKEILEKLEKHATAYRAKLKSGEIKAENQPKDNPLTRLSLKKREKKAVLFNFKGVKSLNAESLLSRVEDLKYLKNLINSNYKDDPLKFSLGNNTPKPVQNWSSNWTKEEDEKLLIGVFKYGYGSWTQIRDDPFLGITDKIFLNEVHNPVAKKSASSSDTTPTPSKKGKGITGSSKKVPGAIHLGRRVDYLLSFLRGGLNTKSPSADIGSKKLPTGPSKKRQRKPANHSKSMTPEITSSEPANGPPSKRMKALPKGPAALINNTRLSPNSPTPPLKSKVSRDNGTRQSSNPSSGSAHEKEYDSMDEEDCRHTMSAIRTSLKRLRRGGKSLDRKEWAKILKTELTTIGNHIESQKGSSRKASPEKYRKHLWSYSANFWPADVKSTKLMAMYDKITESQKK

Chain of Sialic acid-binding Ig-like lectin 9 (Homo sapiens) (Q9Y336 whole entry): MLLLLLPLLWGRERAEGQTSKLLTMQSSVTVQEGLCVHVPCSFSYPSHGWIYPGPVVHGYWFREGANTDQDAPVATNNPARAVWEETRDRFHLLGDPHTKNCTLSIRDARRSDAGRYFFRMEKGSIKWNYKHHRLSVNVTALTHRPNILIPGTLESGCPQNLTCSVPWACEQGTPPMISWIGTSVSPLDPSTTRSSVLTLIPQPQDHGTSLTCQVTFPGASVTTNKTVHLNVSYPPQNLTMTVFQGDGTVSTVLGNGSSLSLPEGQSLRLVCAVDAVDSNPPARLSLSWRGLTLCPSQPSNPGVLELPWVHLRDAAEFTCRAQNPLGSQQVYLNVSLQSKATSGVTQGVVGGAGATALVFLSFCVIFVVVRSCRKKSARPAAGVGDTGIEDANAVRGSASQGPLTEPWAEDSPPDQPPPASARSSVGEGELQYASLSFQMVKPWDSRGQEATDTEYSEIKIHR
Chain of Protein translocase subunit SecA (Escherichia coli (strain K12)) (P10408 whole entry): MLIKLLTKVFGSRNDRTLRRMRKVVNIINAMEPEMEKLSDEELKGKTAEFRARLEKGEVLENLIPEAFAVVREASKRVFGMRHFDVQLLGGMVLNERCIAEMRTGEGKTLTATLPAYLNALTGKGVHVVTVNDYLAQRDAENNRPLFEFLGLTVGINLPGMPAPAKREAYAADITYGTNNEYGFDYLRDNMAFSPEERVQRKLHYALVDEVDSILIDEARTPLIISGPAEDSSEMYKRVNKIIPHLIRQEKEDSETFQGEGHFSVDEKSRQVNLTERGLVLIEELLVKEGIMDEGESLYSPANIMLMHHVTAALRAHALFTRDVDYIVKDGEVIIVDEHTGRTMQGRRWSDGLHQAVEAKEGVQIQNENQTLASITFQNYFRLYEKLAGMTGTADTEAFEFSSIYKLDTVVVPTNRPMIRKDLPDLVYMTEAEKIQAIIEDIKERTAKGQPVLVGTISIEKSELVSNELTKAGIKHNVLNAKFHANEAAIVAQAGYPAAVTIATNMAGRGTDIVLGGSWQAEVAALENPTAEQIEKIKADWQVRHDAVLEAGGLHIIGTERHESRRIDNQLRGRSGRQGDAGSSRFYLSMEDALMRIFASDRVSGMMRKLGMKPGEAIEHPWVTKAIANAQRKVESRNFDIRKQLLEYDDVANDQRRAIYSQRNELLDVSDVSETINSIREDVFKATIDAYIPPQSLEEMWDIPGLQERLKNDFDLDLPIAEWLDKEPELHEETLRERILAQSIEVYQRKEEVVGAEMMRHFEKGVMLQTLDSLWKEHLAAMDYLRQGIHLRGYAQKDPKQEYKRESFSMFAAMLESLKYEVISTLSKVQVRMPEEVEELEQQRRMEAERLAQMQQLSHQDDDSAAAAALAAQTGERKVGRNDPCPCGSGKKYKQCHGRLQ

Structure (SMILES): C=C(Cl)CN1CCC(C(=O)c2cc(F)ccc2F)CC1
- Percent Effect [1]: -2.54%
- Percent Effect [2]: -13.2%
- Percent Effect [3]: 5.79%
- Percent Effect [4]: -1.3%
- Percent Effect [5]: 4.32%
- Percent Effect [6]: -0.766%
- Percent Effect [7]: -1.67%
- Percent Effect [8]: 5.08%
- Percent Effect [9]: 0.49%
- Percent Effect [10]: 4.88%
- Percent Effect [11]: 6.62%

Structure (SMILES): Cc1cccc(CCC(=O)N2CCCC(c3cc(C(N)=O)[nH]n3)C2)c1 (stereo not drawn)
- Percent Effect [1]: -1.48%
- Percent Effect [2]: -18.9%
- Percent Effect [3]: 4.97%
- Percent Effect [4]: 8.55%
- Percent Effect [5]: 6.13%
- Percent Effect [6]: -10%
- Percent Effect [7]: 0.36%
- Percent Effect [8]: 9.14%
- Percent Effect [9]: 0.493%
- Percent Effect [10]: 11.1%
- Percent Effect [11]: -8.73%

Structure (SMILES): NC(=O)CN1CCCN(C(=O)c2ccn(-c3cccc(F)c3)n2)CC1
- Percent Effect [1]: -1.81%
- Percent Effect [2]: 6.94%
- Percent Effect [3]: -1.98%
- Percent Effect [4]: -6%
- Percent Effect [5]: -3.01%
- Percent Effect [6]: 2.21%
- Percent Effect [7]: 10.3%
- Percent Effect [8]: -17.8%
- Percent Effect [9]: -1.05%
- Percent Effect [10]: 5.13%
- Percent Effect [11]: -0.989%

Structure (SMILES): C=C(C)COCCNC(=O)C1CCCN1C(C)=O (stereo not drawn)
- Percent Effect [1]: -2.72%
- Percent Effect [2]: 18.2%
- Percent Effect [3]: -0.215%
- Percent Effect [4]: 2.93%
- Percent Effect [5]: 7.3%
- Percent Effect [6]: -1.78%
- Percent Effect [7]: 5.41%
- Percent Effect [8]: 6.11%
- Percent Effect [9]: 5.83%
- Percent Effect [10]: 21.9%
- Percent Effect [11]: -8.29%

Structure (SMILES): CCOC1CCCN(C(=O)c2cnc3c(cnn3C3CCCC3)c2)C1 (stereo not drawn)
- Percent Effect [1]: -4.83%
- Percent Effect [2]: 0%
- Percent Effect [3]: 2.09%
- Percent Effect [4]: 0.582%
- Percent Effect [5]: -2.93%
- Percent Effect [6]: -2.66%
- Percent Effect [7]: -2.38%
- Percent Effect [8]: 24.1%
- Percent Effect [9]: 1.48%
- Percent Effect [10]: -8.86%
- Percent Effect [11]: -4.24%

Structure (SMILES): O=C(CCc1nccs1)N1CCN(c2cccnn2)CC1
- Percent Effect [1]: -4.08%
- Percent Effect [2]: 10.4%
- Percent Effect [3]: 4.08%
- Percent Effect [4]: 3.62%
- Percent Effect [5]: 2.84%
- Percent Effect [6]: -0.21%
- Percent Effect [7]: -0.404%
- Percent Effect [8]: 13.5%
- Percent Effect [9]: 5.71%
- Percent Effect [10]: 9.41%
- Percent Effect [11]: -12.4%

Structure (SMILES): Cc1cccc(COC[C@H]2CC[C@H]3[C@H](CCN3C(=O)CC3CC3)O2)n1
- Percent Effect [1]: -5.92%
- Percent Effect [2]: 10.7%
- Percent Effect [3]: 7.31%
- Percent Effect [4]: -1.34%
- Percent Effect [5]: -1.57%
- Percent Effect [6]: 5.36%
- Percent Effect [7]: 6.96%
- Percent Effect [8]: 15.9%
- Percent Effect [9]: 7.45%
- Percent Effect [10]: 19.2%
- Percent Effect [11]: -5.1%

Structure (SMILES): CC(C)c1cc(NC(=O)c2ccc(NC3CC3)nc2)[nH]n1
- Percent Effect [1]: -5.31%
- Percent Effect [2]: 13%
- Percent Effect [3]: 111%
- Percent Effect [4]: 10.4%
- Percent Effect [5]: 8.24%
- Percent Effect [6]: -6.05%
- Percent Effect [7]: 11.5%
- Percent Effect [8]: -1.61%
- Percent Effect [9]: 7.77%
- Percent Effect [10]: 24.4%
- Percent Effect [11]: -8.09%
